Hits are enriched below; roughly 7.6% of the tested compounds scored in any of these assays.
KCNH2 3.1 inh: KCNH2 3.1 (human) potassium channel inhibition; 340,000 tested, 0.95% active; U2OS KCNH2 3.1, thallium flux FluxOr; active compounds read low; activity change, % (tested at about 1.8 µM); AID 720553;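 active = maximum activity change below -70%; inconclusive = maximum activity change from -70% to -50%; inactive = maximum activity change above -50%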;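 note: thallium influx rate constant from kinetic fluorescence after stimulation buffer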
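Kinetic fluorescence (2 min after stimulation buffer) measures Tl+ influx through KCNH2 3.1 expressed by viral transduction in U2OS cells; the rate constant is normalized against DMSO controls serving as positive and negative references.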
SW480 rereplic: induces DNA re-replication in SW480 colon adenocarcinoma cells | SW480 DNA re-replication, Hoechst DNA content imaging, 48 h | Potency, µM (top dose mostly 46.1 µM), most hits filed as activators | 340,000 tested, 1.8% active; note: nearly all actives have a fitted effect of over 55% in size
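DNA re-replication was detected as more nuclei of elevated Hoechst intensity after 48 hr exposure to compound (23 nL pinned per well of 250 cells).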
hERG WT inh: KCNH2 (human, wildtype) channel inhibition. Q12809. U2OS, BacMam KCNH2, thallium flux FluxOr; active compounds read low. activity change, % at 1.84 µM. 340,000 tested, 0.37% active. AID 720551;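 active = maximum activity change below -70%; inconclusive = maximum activity change between -70% and -50%; inactive = maximum activity change above -50%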
Target sequence (Q12809 whole entry, looked up): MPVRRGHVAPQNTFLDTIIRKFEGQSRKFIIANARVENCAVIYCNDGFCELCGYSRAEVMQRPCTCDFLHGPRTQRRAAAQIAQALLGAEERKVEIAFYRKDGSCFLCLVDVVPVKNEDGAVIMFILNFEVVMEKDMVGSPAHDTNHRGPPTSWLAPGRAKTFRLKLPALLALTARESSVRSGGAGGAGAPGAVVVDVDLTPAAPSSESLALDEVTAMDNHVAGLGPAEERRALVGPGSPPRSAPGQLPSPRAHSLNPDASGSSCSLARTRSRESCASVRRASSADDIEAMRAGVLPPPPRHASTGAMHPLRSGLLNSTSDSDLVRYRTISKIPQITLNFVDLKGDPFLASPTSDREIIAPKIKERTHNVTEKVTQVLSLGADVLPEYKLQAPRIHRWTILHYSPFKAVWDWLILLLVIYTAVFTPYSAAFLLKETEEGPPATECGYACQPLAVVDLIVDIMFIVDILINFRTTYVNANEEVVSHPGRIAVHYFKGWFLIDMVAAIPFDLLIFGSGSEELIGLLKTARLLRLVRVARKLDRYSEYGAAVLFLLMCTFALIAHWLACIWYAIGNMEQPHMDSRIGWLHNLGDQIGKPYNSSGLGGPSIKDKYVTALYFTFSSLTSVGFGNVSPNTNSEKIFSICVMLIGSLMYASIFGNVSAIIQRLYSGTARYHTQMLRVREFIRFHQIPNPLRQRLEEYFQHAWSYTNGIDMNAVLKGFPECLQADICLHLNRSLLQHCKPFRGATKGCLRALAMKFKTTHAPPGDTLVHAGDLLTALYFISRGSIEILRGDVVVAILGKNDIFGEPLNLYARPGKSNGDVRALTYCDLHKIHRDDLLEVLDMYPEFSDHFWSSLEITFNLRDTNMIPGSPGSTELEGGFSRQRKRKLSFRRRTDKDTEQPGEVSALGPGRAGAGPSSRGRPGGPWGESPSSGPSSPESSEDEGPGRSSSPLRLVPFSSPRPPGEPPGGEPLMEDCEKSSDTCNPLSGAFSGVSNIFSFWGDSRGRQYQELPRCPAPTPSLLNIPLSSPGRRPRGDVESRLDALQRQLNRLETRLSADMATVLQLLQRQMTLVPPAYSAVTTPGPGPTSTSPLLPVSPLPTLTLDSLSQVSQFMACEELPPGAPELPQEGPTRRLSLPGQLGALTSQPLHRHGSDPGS
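U2OS cells were transduced with wild-type KCNH2 virus (2.03 x 10^8 / mL) for 4 h at room temperature, then cultured overnight at 37 C. Thallium flux was read with FluxOr dye. Rate constants were normalized to DMSO controls.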
KB-3-1 tox: kills parental KB-3-1 adenocarcinoma cells; KB-3-1 viability, CellTiter-Glo ATP luminescence, 72 h; Potency, µM (top dose mostly 46.1 µM), most hits filed as cytotoxic; 400,000 tested, 1.4% active; AID 1347075; note: nearly all actives have a fitted effect of over 60% in size
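Cytotoxicity measured as CellTiter-Glo luminescence after 72 h at 37 C. Compound titrations were pinned onto drug-naive KB-3-1 parental adenocarcinoma cells grown in DMEM with 10% FBS, and normalized data fitted to concentration-response curves.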
KB-V1 MDR tox: KB-V1 MDR subline cytotoxicity; Potency, µM (series often up to 46.1 µM), usual class: cytotoxic; 400,000 tested, 3.4% active; KB-V1 MDR cells viability, CellTiter-Glo, 72 h; note: nearly all actives have a fitted effect of over 60% in size
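Readout: CellTiter-Glo luminescence, 10 min after addition. Cells: KB-V1 MDR subline, 72 h at 37 degrees C with compound. Analysis: corrected, normalized data fitted to concentration-effect curves.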
MCF10A rereplic: induces DNA re-replication in MCF 10a normal breast cells | Potency, µM (series often up to 46.1 µM), usual class: activators | AID 624296 | 350,000 tested, 2.9% active | MCF 10A DNA re-replication, Hoechst nuclear intensity, 48 h; note: nearly all actives have a fitted effect of over 50% in size
Numbers stand for hits; n = inactive; u = inconclusive; x = no result shown; [ ] = remark or other dose. Unless noted, calls come from the whole dose curve; as a rule, active = well fitted curve in the direction sought with a large enough effect; inconclusive = small, poorly fitted or top-dose-only effect, or another doubt; inactive = no such curve, though single readings can be large; an effect the other way counts as inactive or inconclusive.

SMILES | KCNH2 3.1 inh | SW480 rereplic | hERG WT inh | KB-3-1 tox | KB-V1 MDR tox | MCF10A rereplic
CCn1nc(C)c(CNC(=O)c2cc(COc3ccc(C)nc3)on2)c1C | n | n | n | u | n | n
O=C(Cc1ccc(Cl)c(Cl)c1)N1CCOCC1 | n | n | n | n | n | n
O=C(C(=O)N1CCC(c2ccccc2)CC1)c1ccc(F)c(F)c1 | x | x | x | n | n | x
O=C(COC(=O)c1cc(S(=O)(=O)N2CCCCC2)ccc1N1CCOCC1)c1ccc(Cl)cc1 | u | 6.5µM | n | n | n | n
CCNC(=S)N/N=C/c1cccc(C)c1 | n | n | n | n | n | n
O=C(O)c1ccc(N/N=C/c2ccc(-c3ccc(Cl)cc3Cl)o2)cc1 | n | 23µM | n | 23µM | n | u
O=C(COC(=O)C1CCN(c2ccc(C(F)(F)F)cn2)CC1)Nc1ncc(Cl)cc1Cl | -71.1 | n | n | n | n | n
COc1cccc(NC(=O)C(C)SCc2ccccc2)c1 (stereo unspecified) | n | n[1.84 µM] | n | n | u | n
CC1CCN(Cc2nnnn2CCCC(=O)N(C)C2CCOC2)CC1 (stereo unspecified) | n | n | n | n | n | n
CC1(C)CC2CC(C)(CN2S(=O)(=O)c2ccc(C(=O)Nc3ccc(S(=O)(=O)N4CCOCC4)cc3)cc2)C1 (stereo unspecified) | n | n | n | u | u | n
O=C(C1COc2ccccc2O1)N1CCN(S(=O)(=O)c2ccccc2)CC1 (stereo unspecified) | n | n | n | n | u | n
Cc1ccc2nc(-c3sc4nc(C)cc(C)c4c3N)[nH]c2c1 | n | 12µM | n | u | u | 10µM
COCCN(CC1CCCN(C2Cc3ccccc3C2)C1)C(=O)CCC(C)=O (stereo unspecified) | n | n | n | n | n | n
COCC(C)NC(=O)c1ccc2c(c1)S(=O)(=O)c1ccccc1C2=O (stereo unspecified) | n | n | n | n | n | n
COc1cccc(S(=O)(=O)N(C)C[C@H]2Oc3cc(Br)ccc3S(=O)(=O)N([C@@H](C)CO)C[C@H]2C)c1 | n | x | n | n | 9.2µM | x
O=Cc1ccc(Cl)cc1 | x | x | x | n | n | x
COc1ccc(C(=O)COc2ccc(F)cc2)c(O)c1C | n | n | n | n | n | n
COc1ccc(-c2ccc3oc(-c4ccsc4)c(-c4ccc(OC)cc4)c3c2)cc1 | n | n | n | n | n | n
CCCCCCCCCCCCCCCC[N+](C)(C)Cc1ccccc1 | x | u | x | x | x | 13µM
Cc1ccc(NC(=O)N2N=C(c3ccc(F)cc3)CC2c2ccc(F)cc2)cc1 (stereo unspecified) | n | 5.17µM | n | n | 23.1µM | n
CC1CCN(c2nnc(-c3cccs3)c3ccccc23)CC1 | -85 | n | n | n | n | u
CCOc1ccc(S(=O)(=O)NCC(c2ccc3c(c2)OCO3)N2CCN(C)CC2)cc1 (stereo unspecified) | n | 6.5µM | n | n | n | n
COc1ccccc1NC(=O)COC(=O)c1ccccc1C(=O)N1CCN(c2ccccc2)CC1 | n | n | n | n | u | n
CC[N+](C)(C)c1ccc(/C=C/c2ccncc2)cc1 | x | x | x | 2.31µM | n | x
Cc1nn(Cc2ccc(Cl)cc2)c(C)c1NC(=O)c1cc(-c2ccc3c(c2)OCO3)on1 | n | u | n | 4.11µM | n | 4.61µM
SMILES | KCNH2 3.1 inh | SW480 rereplic | hERG WT inh | KB-3-1 tox | KB-V1 MDR tox | MCF10A rereplic
COc1ccc(NC(=O)CSc2nc3nc(-c4cccs4)cc(C(F)(F)F)c3c(=O)[nH]2)c(OC)c1 | n | n | n | n | n | u
COc1ccccc1NC(=O)CSc1nnnn1-c1ccccc1OC | n | n | n | n | n | 0.651µM
O=C(NCC1CCCO1)c1ccccc1OCc1ccc(F)cc1 (stereo unspecified) | n | n | n | n | u | n
CCOC(=O)CSC1=C(C#N)C(c2ccc(C)o2)CC(=O)N1 (stereo unspecified) | n | 0.82µM | n | 0.58µM | u | u
COc1ccc2c(c1)C1C=CCC1C(c1cc3c(cc1Br)OCO3)N2 (stereo unspecified) | n | 9.2µM | n | u | n | 3.66µM
Nc1n[nH]c2cccc(Cl)c12 | n | n | n | n | n | u
CCN(CC)Cc1c(O)ccc2c(=O)c(-c3ccc(Cl)cc3)coc12 | n | n | n | n | n | u
Cc1ccc(CNC(=O)C2CCCCN2S(=O)(=O)c2ccccc2)cc1 (stereo unspecified) | n | n | n | n | n | n
CCN1C=CC2=C(C#N)C(N)C(C#N)(C#N)C(c3ccccc3C(F)(F)F)C2C1 (stereo unspecified) | n | n | n | u | u | n
Clc1ccc(-c2nnn3c2nc(NC2CCCCC2)c2ccccc23)cc1 | x | x | x | n | n | x
CSc1ccccc1NC(=O)Nc1ccc(F)c(Cl)c1 | n | n | n | n | 21µM | u
O=C(CSc1ccc(-c2ccco2)nn1)Nc1ccccc1 | n | n | n | n | 18µM | n
COc1ccccc1CCNCc1ccc(OC)c(OCc2ccccc2)c1 | u | u | n | u | 4.6µM | n
[2H]c1c([2H])c([2H])c(C(=O)c2sc(N3CCCCCC3)nc2-c2ccccc2)c([2H])c1[2H] | n | n | n | u | n | 9.2µM
O=C1OC(/C(=C\Nc2cc(Cl)ccc2O)[N+](=O)[O-])c2ccccc21 (stereo unspecified) | n | u | n | n | n | 15µM
Cc1ccc(NC(=O)Cn2cc(S(=O)(=O)c3ccccc3)c(=O)c3cc4c(cc32)OCO4)cc1 | x | x | x | n | u | x
O=c1[nH]c(NNC(=S)NCc2ccccc2)nc2c1C1(CCCCC1)Cc1ccccc1-2 | n | n | x | n | n | 12µM
COc1ccccc1C#Cc1ccc2c(=O)c3ccccc3n(C)c2c1 | x | n | x | n | n | 21µM
